Test results as given in article PMC13494018.

B1: d4r1_design_ppi_352_dldesign_0_cycle0_af2pred (protein)
chain: AAAEQNAKNLKEAEKAKKEAEEAKKLAKEDVAKGAEKLTEAAKKLAEIYEKASPEIQPYVAKELQEVAKAAQEAIKAKLEKDAA
B2: d4r2_design_ppi_48_dldesign_0_cycle1_af2pred (protein)
chain: DFTAKAAAQAKKYKAEAKANAADPEKVGEVLAKALKAANEAKEAGNPAAAAALKAAADEILKINRESLLKEET
B3: d3r1_design_ppi_897_dldesign_0_cycle1_af2pred (protein)
chain: MEALKAVEEKMKEAIEYAKKAGDEELAKEAEKRRKALLAGAERAVEVAKKNPVAGASLAQAVIKSAELASEYFKELVEKKK
B4: d3r1_design_ppi_981_dldesign_0_cycle1_af2pred (protein)
chain: MEEFAKEMEKWSEEAAKKYEEAKELAKKDPKEGVKVLEEAIKELEEKAKEYEKKGPYGKNIAKALNWLAKKFKELKKKIEAS
B5: d3r1_design_ppi_897_dldesign_0_cycle0_af2pred (protein)
chain: MEAKEKVKKLTEEAIKYAEEAGDKETAEEAKKGGEALLAGAKEAEELAKKNPVAGASLQEAVIKSAELFAKSIKEEVEKKK
B6: d4r1_design_ppi_144_dldesign_0_cycle1_af2pred (protein)
chain: DEEVKKAAKEAKEAAKEAEKLAKKDKSLKPLAEQAKKAAKYAEYYTKINPTLALNAAKAAKKIYEEMKKLA
B7: d4r2_design_ppi_159_dldesign_0_cycle1_af2pred (protein)
chain: ELEEEAKKAKEVAEKLKKFNLESRLEADEIEAKSKAALREGKENNEEAKKEGLKKVKEQLKKAEELLKKL
B8: d3r1_design_ppi_729_dldesign_0_cycle0_af2pred (protein)
chain: DEEKKAKEAAEEAIKAKEKLGTGKEVKKTADEAFAAAKKATPEQAKALYKKLLEWFKEEKAKAEAEIAAA
B9: d4r1_design_ppi_77_dldesign_0_cycle1_af2pred (protein)
chain: MKEEEKALEKANEYIEKAEELAKKALENGEGDEVFSEAGKLLEKAVEEAEKNKENREEILKRVQEVRDLLREAVLKRLKAE
B10: d4r2_design_ppi_53_dldesign_0_cycle1_af2pred (protein)
chain: EEAKARAEKAFARAKALKARAKELKAKGEELFANAPELGEESLKRGKVYKLQAEQYEARAEEAEALGKELAAA
B11: d4r1_design_ppi_425_dldesign_0_cycle1_af2pred (protein)
chain: AAEAAAAAEKAAAAAGEKAGKAAAEHVAAGAKAGTLPQAVQDVLEQTSELKYKGDEVAAKAAYEAAREAAKAARAAA
B12: d3r1_design_ppi_985_dldesign_0_cycle1_af2pred (protein)
chain: EEAEKLLKEIKEKSEKAIKLAEEGKIEEAEKELQEALKIAQELAKKYPEAAPEAAKIVNKAATELEKKKEEQKKKLE
B13: d4r1_design_ppi_144_dldesign_0_cycle0_af2pred (protein)
chain: DEETKKAVEEAKKAAKEAEEIAKKYPELKPLAEQAKKAAKYAEKYAKENPIAAKNAMKATKAIAEEMKKLA
B14: d4r2_design_ppi_27_dldesign_0_cycle0_af2pred (protein)
chain: SEEEKKKKEAEKKVEEAKKKLEEAKKFAKEGKKEEGAKKLEEVAKELDEKADEFFASGSEEYREAGAKLGSLSIRAKLYAEGLKAK
B15: d4r2_design_ppi_27_dldesign_0_cycle1_af2pred (protein)
chain: GKEKEEKEKAEKIVEEAKKELEEAKEYGKKTTKEEGAEKLEEVAKKLKEKAEEFLATGKEEWKHAGAKLESLAIRAELYAKGLRRE
B16: d4r1_design_ppi_33_dldesign_0_cycle0_af2pred (protein)
chain: SEEEEKNAENLKKAAEELEKIAEEGIKKGASVEEIKKKLEEKGKEFAKKYPKNAKSYLELAKIVAKEAEKKLK
B17: d3r1_design_ppi_859_dldesign_0_cycle1_af2pred (protein)
chain: ESELLKQVAEAVQQAVKAALKDPEEAKKVVEKALELDAEKAIEVAKSLAEAYKIAGNEEKAAAAKKVAELLEKLSKERK
B18: d3r1_design_ppi_734_dldesign_0_cycle0_af2pred (protein)
chain: SSEEELKLLTGKNALEILPEILKEAEKLLKEAKKTGDKEKLKEAIKQAENAIAAAKAAAIVDPKKAEEYKKKAEKLKKEAEKLL
B19: d4r1_design_ppi_219_dldesign_0_cycle1_af2pred (protein)
chain: AAEAEEYRKKAAEYIQELQELKTEIKATGTEEQAKKADEIWEEYKKKVKEAKEKYKDGTDLELAKALYKIAKENYEKLKELKE
B20: d3r1_design_ppi_891_dldesign_0_cycle1_af2pred (protein)
chain: AEEALKEEMVKKAKEVAEKAAKAGYPEEAKQAAKAGAAFAPEKGEEIKKYAEEEIKKAEKEKEEKKKKEKEKKE
B21: d3r1_design_ppi_728_dldesign_0_cycle1_af2pred (protein)
chain: DIRENIKKLAKELKKEAEKLSEYDPELAKKAIEYAKKAEAAKTAEEAAKYATKAAEYVEKAEELAKKKKEELEK
B22: d4r2_design_ppi_0_dldesign_0_cycle1_af2pred (protein)
chain: VAKELAKKFQKAIEALFEASTIEEVPEARAKVKEARKIAREGVENPETAKEKLEEGVKLVEKKAKEMEEKKKKEEEEKLK
B23: d4r1_design_ppi_339_dldesign_0_cycle0_af2pred (protein)
chain: SEKAEKAAKEAEEEAKKAKELAKEAAKLSPSYAAAFKKLAEAFKKAAKLLKEDYEKGLKEFKELKKSFELAKKAAAKAKAAAAA
B24: d4r2_design_ppi_152_dldesign_0_cycle0_af2pred (protein)
chain: AAAAAEAEKAAAAATQKAEELAEKRGEEHGAEVGLKKYLENPEEAKKMGKEIYELGLKKYKELKKKEEEEK
B25: d4r1_design_ppi_310_dldesign_0_cycle0_af2pred (protein)
chain: MEAIEEMRKKKEEAIKEAEESNPEEGAKIMEEAMKEIQEIANKAIKSSSSEEAKKILEEHEKLVEELEKKKEELKKKAEEEKK
B26: d4r2_design_ppi_24_dldesign_0_cycle0_af2pred (protein)
chain: KKEEEEKEKLKNFAKQASGKAEALSDQLKDVAEKTGSEELKEKAKKLEELGKEAEKNPELGKKKEEEAKKVHKEGKEYYKAKK
B27: d3r1_design_ppi_851_dldesign_0_cycle0_af2pred (protein)
chain: DEVKKLLEEAKKLAEKAEELAKKGGSVEEVEKAAEKAQEAAVKAIKLAAKTEDGEKLTKEAGKYAQKATQAAAEAKEKAKKEA
B28: d4r1_design_ppi_104_dldesign_0_cycle0_af2pred (protein)
chain: MSIEERLEELEKRLTEETKKEAEENLKRLEEVAKELAELDPELAPEAKKALEEAKKLFEDPEKIFEAAALARESLEEFEKRLKELKE
B29: d3r1_design_ppi_994_dldesign_0_cycle0_af2pred (protein)
chain: MEELEKVAKKILKEAKKRAEEAAKKGAESENGEEVFTKGLQETLEKASEEAEKAGLPDELAVKVLKEIVKYGNEVKKAALAARA
B30: d4r2_design_ppi_24_dldesign_0_cycle1_af2pred (protein)
chain: SMEKEKEEELKNYAKQVAGKAFTYSDQLKEVAEKTGLEELKEKAEELEKLGKEALENPEKAKEYEAKAKEVFKEGRELYKKAK
B31: d4r1_design_ppi_171_dldesign_0_cycle1_af2pred (protein)
chain: MKEIEEAQKKYKEALEKLKEVGEEYYQAVLDAIKNKGIEEAVKTAEKLAKELEKEDPEKGKKAKEAAELLKEAKKLIEKVRKE
B32: d4r1_design_ppi_339_dldesign_0_cycle1_af2pred (protein)
chain: AEEAEKAAKEAEEKAKEAEELAKEAAKLHPTYAQAFELLAKAFKKAAELLKKDYKEGKKYFEELKESFERAKKALAIAKKEKAA
B33: d4r1_design_ppi_104_dldesign_0_cycle1_af2pred (protein)
chain: MSIEERLEELEKRLYEEIKKKAEEYLEELEKESEKLAKLDPSLAEEAKKKYEEAKELYKDPETVYLSKSHAEENLEEVKKKIKELES
B34: d4r1_design_ppi_77_dldesign_0_cycle0_af2pred (protein)
chain: MKEKEEALKEAKKHLKEAEKLAEEAEKNGKGDELFSKLGKHLQEAAKYAEKNKENQEEINKELQKVAKKARDAILKVQKAR
B35: d4r1_design_ppi_171_dldesign_0_cycle0_af2pred (protein)
chain: MEKIEEANKLLKKALELLKEVGEEYYKKVMEAIKTEGIDAAVEKAKEIAKELKKKDKEKGKIAEEAYKNLEKAKELIKEIYEE
B36: d4r2_design_ppi_34_dldesign_0_cycle0_af2pred (protein)
chain: SGAGQAKMERNAALSSLRAAKANPALAEIAAEDAIEAAKRALAVPEASPEVKEEAERVRKEAEAVGAAAKAAKAA
B37: d4r2_design_ppi_49_dldesign_0_cycle0_af2pred (protein)
chain: GKIEELKKKLKEAEKKLEEAKEKLNKAKAEAESYRIRAEANKENKEKYLKKAEEIEKEEIEKAKKEIEEYEKEKKEAEKKLKEAKE
B38: d4r1_design_ppi_174_dldesign_0_cycle0_af2pred (protein)
chain: SMEEKEAAEKMKELNEIAYEEYERVVKEGTEEAAREAMRRIMEKAKEHPYKETALKYVEVTLKHLKEEVSPEAAKAAEEELKRELA

target: VTCN1, Q7Z7D3
Sequence (Q7Z7D3 whole entry): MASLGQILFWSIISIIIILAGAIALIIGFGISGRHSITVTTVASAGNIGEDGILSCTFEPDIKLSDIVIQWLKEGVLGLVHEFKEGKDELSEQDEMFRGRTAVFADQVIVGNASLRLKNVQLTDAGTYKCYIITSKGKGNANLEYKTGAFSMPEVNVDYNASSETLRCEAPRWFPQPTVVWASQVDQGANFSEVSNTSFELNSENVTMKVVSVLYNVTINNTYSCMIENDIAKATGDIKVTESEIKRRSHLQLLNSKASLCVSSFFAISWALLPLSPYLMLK

Binding in a display sort, inactive:
B1 not found
B2 not found
B3 not found
B4 not found
B5 not found
B6 not found
B7 not found
B8 not found
B9 not found
B10 not found
B11 not found
B12 not found
B13 not found
B14 not found
B15 not found
B16 not found
B17 not found
B18 not found
B19 not found
B20 not found
B21 not found
B22 not found
B23 not found
B24 not found
B25 not found
B26 not found
B27 not found
B28 not found
B29 not found
B30 not found
B31 not found
B32 not found
B33 not found
B34 not found
B35 not found
B36 not found
B37 not found
B38 not found
